# Measurements reported in ChEMBL document CHEMBL3988442, “University of Dundee, Small-Polar-MMV Screening Library” (2021).
# For some of these results: Potency and affinity values are given separately.
# What was measured:
# Parameters in all cases: scale not given: direction of the effect not stated beside the values
# [1] = target: Protein translocase subunit SecA (Escherichia coli (strain K12)) (UniProt P10408); test: Assay to Identify E. coli SecA ATPase Inhibitors; format: functional; settings: 30 µM
# Sequence of Protein translocase subunit SecA (Escherichia coli (strain K12)) (P10408 whole entry): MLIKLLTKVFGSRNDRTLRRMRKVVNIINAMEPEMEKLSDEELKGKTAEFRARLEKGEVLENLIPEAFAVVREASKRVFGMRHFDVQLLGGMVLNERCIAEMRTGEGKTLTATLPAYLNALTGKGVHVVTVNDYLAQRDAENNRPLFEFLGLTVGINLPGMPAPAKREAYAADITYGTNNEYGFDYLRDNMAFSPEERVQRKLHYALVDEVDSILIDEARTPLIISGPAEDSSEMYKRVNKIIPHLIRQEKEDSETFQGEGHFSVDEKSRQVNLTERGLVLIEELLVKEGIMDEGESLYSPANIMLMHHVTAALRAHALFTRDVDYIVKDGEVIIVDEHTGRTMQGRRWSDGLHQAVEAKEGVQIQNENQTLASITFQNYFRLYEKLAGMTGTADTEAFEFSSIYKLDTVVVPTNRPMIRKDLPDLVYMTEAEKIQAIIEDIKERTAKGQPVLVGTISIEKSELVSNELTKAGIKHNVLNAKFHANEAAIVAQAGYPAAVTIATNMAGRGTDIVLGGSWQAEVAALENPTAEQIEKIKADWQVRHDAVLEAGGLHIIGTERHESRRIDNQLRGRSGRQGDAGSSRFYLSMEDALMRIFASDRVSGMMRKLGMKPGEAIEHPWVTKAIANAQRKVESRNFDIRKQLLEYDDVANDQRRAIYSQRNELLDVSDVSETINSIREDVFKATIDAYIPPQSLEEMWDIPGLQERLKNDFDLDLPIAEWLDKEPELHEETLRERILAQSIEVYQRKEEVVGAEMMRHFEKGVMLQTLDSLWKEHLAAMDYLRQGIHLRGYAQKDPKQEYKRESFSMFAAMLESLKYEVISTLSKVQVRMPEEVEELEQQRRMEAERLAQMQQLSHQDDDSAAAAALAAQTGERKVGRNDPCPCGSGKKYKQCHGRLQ
# [2] = target: T1, Ubiquitin-activating enzyme e1, putative (Leishmania donovani (strain BPK282A1)) (UniProt E9BSI1); test: Leishmania donovani Ubiquitin Activating Enzyme (LdE1); format: functional; settings: 30 µM
# T1 sequence (whole entry): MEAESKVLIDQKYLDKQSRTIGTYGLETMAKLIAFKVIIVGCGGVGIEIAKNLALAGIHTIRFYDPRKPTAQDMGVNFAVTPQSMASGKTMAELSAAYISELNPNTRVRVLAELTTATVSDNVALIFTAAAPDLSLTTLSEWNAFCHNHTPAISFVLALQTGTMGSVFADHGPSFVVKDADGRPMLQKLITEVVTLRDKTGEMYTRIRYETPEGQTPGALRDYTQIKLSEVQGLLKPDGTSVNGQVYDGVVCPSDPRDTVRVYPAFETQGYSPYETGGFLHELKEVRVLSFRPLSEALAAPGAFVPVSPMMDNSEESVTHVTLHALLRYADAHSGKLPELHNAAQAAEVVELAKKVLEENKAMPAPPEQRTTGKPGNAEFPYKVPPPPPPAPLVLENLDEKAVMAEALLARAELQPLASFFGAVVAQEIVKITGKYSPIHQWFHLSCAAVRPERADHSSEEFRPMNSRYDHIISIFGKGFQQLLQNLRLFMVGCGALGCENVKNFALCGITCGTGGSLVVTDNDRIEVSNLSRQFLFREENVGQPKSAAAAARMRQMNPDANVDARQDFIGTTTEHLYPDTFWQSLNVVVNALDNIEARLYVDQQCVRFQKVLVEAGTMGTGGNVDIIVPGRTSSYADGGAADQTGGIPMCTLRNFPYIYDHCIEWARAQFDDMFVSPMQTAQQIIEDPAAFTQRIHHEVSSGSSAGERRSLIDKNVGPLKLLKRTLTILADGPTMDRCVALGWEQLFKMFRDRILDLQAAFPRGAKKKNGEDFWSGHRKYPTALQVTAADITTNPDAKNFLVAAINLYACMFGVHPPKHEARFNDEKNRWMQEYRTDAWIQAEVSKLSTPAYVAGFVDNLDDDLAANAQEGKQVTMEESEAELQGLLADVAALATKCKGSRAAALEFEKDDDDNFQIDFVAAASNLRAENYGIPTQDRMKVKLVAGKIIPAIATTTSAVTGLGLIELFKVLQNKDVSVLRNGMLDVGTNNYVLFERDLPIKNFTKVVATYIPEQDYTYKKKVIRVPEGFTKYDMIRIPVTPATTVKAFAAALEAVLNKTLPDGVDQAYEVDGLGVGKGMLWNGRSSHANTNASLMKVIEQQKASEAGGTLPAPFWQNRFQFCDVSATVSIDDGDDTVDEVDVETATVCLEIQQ
# [3] = target: AMP-activated protein kinase, AMPK (Homo sapiens) (UniProt P54646+O43741+P54619+Q9UGJ0+Q9Y478+Q13131+Q9UGI9); test: AMP-dependent Kinase enzyme assay. An in vitro enzyme assay that detects ADP turnover that is directly proportional to AMPK activity. This uses naive AMPK that is activated during the assay with MK-8722; format: functional; settings: 30 µM
# [4] = target: Sialic acid-binding Ig-like lectin 9 (Homo sapiens) (UniProt Q9Y336); test: Hs-Siglec9 ALPHAscreen SOP 20170721; settings: 10 µM
# Sequence of Sialic acid-binding Ig-like lectin 9 (Homo sapiens) (Q9Y336 whole entry): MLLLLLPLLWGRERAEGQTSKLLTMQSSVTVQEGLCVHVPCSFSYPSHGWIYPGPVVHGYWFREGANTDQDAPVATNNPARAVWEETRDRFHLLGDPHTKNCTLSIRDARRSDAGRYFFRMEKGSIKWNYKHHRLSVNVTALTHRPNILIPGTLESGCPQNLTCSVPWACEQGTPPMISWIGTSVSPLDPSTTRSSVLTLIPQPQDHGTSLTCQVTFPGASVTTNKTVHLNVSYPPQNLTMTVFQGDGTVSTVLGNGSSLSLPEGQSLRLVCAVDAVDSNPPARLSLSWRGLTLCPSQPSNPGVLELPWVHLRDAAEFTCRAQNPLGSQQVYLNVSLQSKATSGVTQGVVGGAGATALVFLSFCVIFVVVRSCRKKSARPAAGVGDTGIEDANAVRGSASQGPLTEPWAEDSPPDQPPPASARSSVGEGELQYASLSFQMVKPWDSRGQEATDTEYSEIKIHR
# Trypanosoma cruzi = test: Trypanosoma cruzi phosphomannomutase and mannose-1-phosphate guanylyltransferase assay; format: functional; settings: 10 µM
# [5] = target: T2, Arginase-2, mitochondrial (Homo sapiens) (UniProt P78540); test: in vitro enzyme assay to detect the production of urea directly proportional to the activity of Arginase II; format: functional; settings: 33.3 µM; note: in the data most compounds retested in dose-response had high values
# T2 sequence (whole entry): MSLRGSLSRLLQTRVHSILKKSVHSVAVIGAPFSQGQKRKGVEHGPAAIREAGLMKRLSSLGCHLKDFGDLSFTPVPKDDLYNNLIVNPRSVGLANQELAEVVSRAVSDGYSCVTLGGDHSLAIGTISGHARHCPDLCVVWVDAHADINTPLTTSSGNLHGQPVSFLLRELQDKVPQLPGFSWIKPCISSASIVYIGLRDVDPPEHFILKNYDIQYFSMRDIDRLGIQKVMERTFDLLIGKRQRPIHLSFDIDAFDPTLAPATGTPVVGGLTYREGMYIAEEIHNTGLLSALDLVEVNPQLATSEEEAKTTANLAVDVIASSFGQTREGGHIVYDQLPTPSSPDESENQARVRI
# [6] = target: T3, Proteasome subunit beta (Trypanosoma cruzi) (UniProt O96673); test: Trypanosoma cruzi proteasome chymotrypsin-like activity (TcProtChymo) assay.; note: in the data most compounds retested in dose-response had high values; format: functional; settings: 9.37 µM
# T3 sequence (whole entry): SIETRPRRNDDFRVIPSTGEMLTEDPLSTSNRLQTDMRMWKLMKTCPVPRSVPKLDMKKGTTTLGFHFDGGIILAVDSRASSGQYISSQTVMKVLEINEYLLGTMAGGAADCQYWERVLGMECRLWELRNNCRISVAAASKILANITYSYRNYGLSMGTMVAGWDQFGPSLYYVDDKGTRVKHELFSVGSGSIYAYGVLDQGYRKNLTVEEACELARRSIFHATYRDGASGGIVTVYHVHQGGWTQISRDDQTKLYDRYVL
# Homo sapiens = species on record: Homo sapiens; test: To identify inhibition of the IFN signalling (Jak-Stat) pathway via expression of an eGFP reporter gene under the control of an IFN-stimulated response element (ISRE) containing MxA promoter.; format: functional; settings: 30 µM
# [7] = target: T4, Tyrosyl-tRNA synthetase, putative (Trypanosoma cruzi (strain CL Brener)) (UniProt Q4DSP6); test: Trypanosoma cruzi tyrosyl tRNA synthetase (TcYRS) _High Tyrosine SOP; format: functional; settings: 30 µM; note: in the data most compounds retested in dose-response had high values
# T4 sequence (whole entry): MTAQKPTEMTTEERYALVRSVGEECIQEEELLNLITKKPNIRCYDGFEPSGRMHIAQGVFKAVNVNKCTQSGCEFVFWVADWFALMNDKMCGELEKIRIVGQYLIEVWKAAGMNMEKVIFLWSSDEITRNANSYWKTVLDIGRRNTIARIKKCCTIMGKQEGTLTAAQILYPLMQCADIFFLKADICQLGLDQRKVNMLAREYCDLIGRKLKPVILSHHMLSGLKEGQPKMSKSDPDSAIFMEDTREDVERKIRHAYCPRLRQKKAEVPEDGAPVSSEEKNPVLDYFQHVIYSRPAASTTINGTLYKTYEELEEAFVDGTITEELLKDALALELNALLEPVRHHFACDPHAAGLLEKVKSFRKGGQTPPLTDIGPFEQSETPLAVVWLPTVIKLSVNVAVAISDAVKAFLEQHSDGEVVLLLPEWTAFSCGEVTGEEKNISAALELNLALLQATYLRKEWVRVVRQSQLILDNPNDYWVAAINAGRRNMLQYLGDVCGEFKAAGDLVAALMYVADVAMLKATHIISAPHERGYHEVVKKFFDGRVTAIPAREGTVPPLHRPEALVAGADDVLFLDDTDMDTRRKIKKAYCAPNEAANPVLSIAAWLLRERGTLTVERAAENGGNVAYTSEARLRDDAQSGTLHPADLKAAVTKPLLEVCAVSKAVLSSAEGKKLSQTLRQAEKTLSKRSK
# [8] = target: T4, Tyrosyl-tRNA synthetase, putative (Trypanosoma cruzi (strain CL Brener)); test: Trypanosoma cruzi tyrosyl tRNA synthetase (TcYRS) SOP; format: functional; settings: 30 µM
# [9] = target: Chromo domain-containing protein 1 (Saccharomyces cerevisiae (strain ATCC 204508 / S288c) (Baker's yeast)) (UniProt P32657); test: ScCHD-1 Enzyme Inhibition Assay; format: functional; settings: 30 µM; note: in the data most compounds retested in dose-response had high values
# Sequence of Chromo domain-containing protein 1 (Saccharomyces cerevisiae (strain ATCC 204508 / S288c) (Baker's yeast)) (P32657 whole entry, the tested form may be a part): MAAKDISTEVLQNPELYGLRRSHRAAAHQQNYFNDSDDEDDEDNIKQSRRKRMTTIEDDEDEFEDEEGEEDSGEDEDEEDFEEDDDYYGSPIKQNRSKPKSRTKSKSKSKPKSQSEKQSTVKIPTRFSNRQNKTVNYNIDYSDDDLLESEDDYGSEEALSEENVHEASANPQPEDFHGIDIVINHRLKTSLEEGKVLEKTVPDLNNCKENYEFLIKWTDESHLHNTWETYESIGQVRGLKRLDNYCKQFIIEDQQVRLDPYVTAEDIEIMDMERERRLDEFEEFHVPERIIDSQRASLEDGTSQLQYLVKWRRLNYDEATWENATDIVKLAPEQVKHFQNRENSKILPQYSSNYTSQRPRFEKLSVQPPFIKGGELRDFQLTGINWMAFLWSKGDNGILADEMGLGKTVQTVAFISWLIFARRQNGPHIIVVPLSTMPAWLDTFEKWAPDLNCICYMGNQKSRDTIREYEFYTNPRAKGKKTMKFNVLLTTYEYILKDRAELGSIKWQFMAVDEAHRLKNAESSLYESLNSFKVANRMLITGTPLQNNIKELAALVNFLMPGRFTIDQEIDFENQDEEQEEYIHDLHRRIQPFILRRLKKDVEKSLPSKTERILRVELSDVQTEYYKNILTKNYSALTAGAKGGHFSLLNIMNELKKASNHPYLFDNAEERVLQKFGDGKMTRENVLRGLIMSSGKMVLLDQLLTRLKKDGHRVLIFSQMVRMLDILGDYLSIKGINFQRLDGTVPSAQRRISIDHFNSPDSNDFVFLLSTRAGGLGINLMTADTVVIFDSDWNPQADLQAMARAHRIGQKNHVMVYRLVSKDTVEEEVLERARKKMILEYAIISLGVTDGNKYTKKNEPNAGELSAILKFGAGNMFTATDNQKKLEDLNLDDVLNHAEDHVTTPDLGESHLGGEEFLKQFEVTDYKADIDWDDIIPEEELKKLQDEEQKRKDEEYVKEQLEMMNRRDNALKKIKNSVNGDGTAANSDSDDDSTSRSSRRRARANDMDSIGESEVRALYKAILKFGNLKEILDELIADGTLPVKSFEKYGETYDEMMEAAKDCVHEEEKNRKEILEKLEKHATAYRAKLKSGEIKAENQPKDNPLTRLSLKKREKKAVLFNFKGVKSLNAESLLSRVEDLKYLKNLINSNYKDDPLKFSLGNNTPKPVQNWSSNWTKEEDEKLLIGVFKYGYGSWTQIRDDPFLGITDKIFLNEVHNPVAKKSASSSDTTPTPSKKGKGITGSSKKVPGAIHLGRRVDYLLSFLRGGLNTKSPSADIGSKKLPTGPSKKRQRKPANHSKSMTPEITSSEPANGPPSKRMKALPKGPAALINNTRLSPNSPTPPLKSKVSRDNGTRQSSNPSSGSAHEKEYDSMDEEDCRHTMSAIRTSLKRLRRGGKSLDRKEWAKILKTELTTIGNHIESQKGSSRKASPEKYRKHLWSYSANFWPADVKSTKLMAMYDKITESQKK
SMILES,Percent Effect [1] [%],Percent Effect [2] [%],Percent Effect [3] [%],Percent Effect [4] [%],Percent Effect (Trypanosoma cruzi) [%],Percent Effect [5] [%],Percent Effect [6] [%],Percent Effect (Homo sapiens) [%],Percent Effect [7] [%],Percent Effect [8] [%],Percent Effect [9] [%]
Cc1cnn(CC2CN(CCN3CCCC3=O)CCO2)c1 (stereo not drawn),-6.18,5.41,-4.61,8.1,8.7,0.744,7.3,-3.36,-3.23,11.1,-4.96
Cc1noc2ncc(C(=O)NCC3CCOC3)cc12 (stereo not drawn),-4.3,0,-6.17,-5.94,-6.96,1.53,6.35,26.5,2.45,0,-12.5
O=C(CN1CCCC1Cn1cncn1)NC(C1CC1)C1CC1 (stereo not drawn),-1.42,-1.39,2.21,-0.594,2.04,1.32,10.9,-11.5,3.16,0,-1.96
COc1ccnc(N2CCN(CC(=O)N3CCOCC3)CC2)n1,-3.7,18.4,3.44,-1.28,-0.28,-5.04,8.54,-2.03,8.37,18.5,-6.56
Cc1ccc(C(=O)N2CCCC(C(=O)N3CCCCC3)C2)c(O)c1 (stereo not drawn),-7.91,10.8,-4.33,-0.223,-5.19,-1.2,-2.7,12.5,2.46,1.24,-4.49
CN(Cc1ccccc1O)C(=O)NC1CCCN(c2ncccn2)C1 (stereo not drawn),-1.53,15.8,0.343,-3.02,-7.89,-1.53,6.01,26.3,2.45,7.32,-8.65
CCCOc1ccc(CNC(=O)N2CCC(C(N)=O)C2)cc1 (stereo not drawn),-0.765,22.8,-8.41,-9.27,-2.36,2.28,5.82,-21.1,4.43,13.9,-2.35
Fc1cnc(N2CCn3cc(CNc4ccccn4)nc3C2)nc1,0.222,-2.67,7.82,16.2,-0.193,-56.1,3.76,7.84,-1.04,-5,-2.56
